# An excerpt weighted towards active compounds, which were near 19% of everything screened.
# MCF10A rereplic: A quantitative high throughput screen for small molecules that induce DNA re-replication in MCF 10a normal breast cells; MCF 10A DNA re-replication, Hoechst nuclear intensity, 48 h; Potency, µM (doses to about 46.1 µM), for inactives: at the top dose activity, positive = re-replication, usual class: activators; 350,000 compounds, 2.9% hits; AID 624296, 2012; also: potency is read from the fitted curve at half-maximal effect; % of control where 0% means no effect; nearly all actives have a fitted effect of over 50% in size
# TDP1 cell CPT: qHTS for Inhibitors of human tyrosyl-DNA phosphodiesterase 1 (TDP1): qHTS in cells in presence of CPT; chicken DT40 Tdp1-/-;hTDP1 cells + 20 nM CPT, ATP luminescence, 48 h; Potency, µM (top dose mostly 46.2 µM), inactives show at the highest dose activity change, negative = growth inhibition, most hits filed as inhibitors; 420,000 compounds, 12% hits; also: potency is read from the fitted curve at half-maximal effect; % is scaled to controls: 0 for no effect and ±100 for the full control effect; nearly all actives have a fitted effect of over 55% in size
#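 Cell growth measured by CellTiter-Glo luminescence after a minimum 48 h, 37 C compound exposure with 20 nM CPT in Tdp1-knockout DT40 cells stably expressing hTDP1, seeded 400/well; qHTS titration format.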
# DT40 TDP1 no CPT: qHTS for Inhibitors of human tyrosyl-DNA phosphodiesterase 1 (TDP1): qHTS in cells in absence of CPT | DT40 Tdp1-/- hTDP1 cells, no CPT, ATP luminescence, 48 h | Potency, µM (series often up to 46.2 µM), inactives show top-dose activity change, negative = growth inhibition, hits mostly inhibitors | AID 686978, 2013 | 420,000 compounds, 15% hits; also: potency is read from the fitted curve at half-maximal effect; % is scaled to controls: 0 for no effect and ±100 for the full control effect; nearly all actives have a fitted effect of over 55% in size
#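 Stably hTDP1-transfected Tdp1-null chicken DT40 cells were treated with library compounds minus camptothecin and grown for at least 48 hr at 37 °C, after which cellular ATP was quantified by luminescence.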
# Chronic BCR inh: qHTS Assay to Find Inhibitors of Chronic Active B-Cell Receptor Signaling | Potency, µM (doses to about 46.1 µM), for inactives: top-dose activity change, negative = inhibition, most hits filed as inhibitors | ABC-DLBCL IkBa-CBG/CBR reporter, luminescence ratio, 4 h | 340,000 compounds, 0.05% hits; active = well fitted inhibition curve with a large enough effect in the signal ratio, with a control signal flat, not every such curve was filed as active; inconclusive = small, poorly fitted or top-dose-only effect, or effect the other way, or a change in a side signal; the % refers to the signal ratio;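 also: potency is read from the fitted curve at half-maximal effect; plate controls were basal doxycycline-induced cells for no effect and cells given 10 µM MG132 for full effect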
#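 Doxycycline induced both beetle luciferases in TMD8 lymphoma cells; IKK-driven degradation limits the IkappaBalpha-fused green signal, while red luminescence normalises for cell number and nonspecific effects. Compounds tested up to 46 uM, 4 hrs.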
# SW480 rereplic: A quantitative high throughput screen for small molecules that induce DNA re-replication in SW480 colon adenocarcinoma cells. Potency, µM (series often up to 46.1 µM), without a hit: at the highest dose re-replication activation, actives largely listed as activators. SW480 DNA re-replication, Hoechst DNA content imaging, 48 h. 340,000 compounds, 1.8% hits. AID 624297, 2012; also: potency is read from the fitted curve at half-maximal effect; % of control where 0% means no effect; nearly all actives have a fitted effect of over 55% in size
#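 Image-based read-out: total Hoechst fluorescence of nuclei (405 nm excitation, 500-530 nm emission), with hits raising the fraction of high-intensity nuclei. SW480 colon cells incubated 48 hr with compounds at 37 C.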
# IL1B secr inh: qHTS for Inhibitors of Inflammasome Signaling: IL-1-beta AlphaLISA Primary Screen; THP-1 LPS/ATP IL-1B secretion, AlphaLISA, 16 h; stronger effect = lower value; activity change, % at 57.5 µM; 360,000 compounds, 4.7% hits; in the data active = activity change below about -50%; inconclusive = mostly about -30% to -49%; also: % is scaled to controls: 0 for no effect and ±100 for the full control effect
#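 THP-1 cells pretreated 1 hr with compounds (up to 57.5 uM final), then stimulated with LPS (250 ng/mL final) plus ATP (1.25 mM final); secreted IL-1B measured by AlphaLISA after 16 hr, decreased signal indicating inhibition.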
# * = called active by the depositor; ? = inconclusive; · = not tested or not shown; [ ] = dose if it differs, or a comment. Unless noted, calls follow the shape of the dose curve; as a rule, active = well fitted curve in the direction sought with a large enough effect; inconclusive = small, poorly fitted or top-dose-only effect, or another doubt; inactive = no such curve, though single readings can be large; an effect the other way counts as inactive or inconclusive.
SMILES,MCF10A rereplic,TDP1 cell CPT,DT40 TDP1 no CPT,Chronic BCR inh,SW480 rereplic,IL1B secr inh
CC(C)Oc1ccccc1C1NC(=O)CCC1[N+](=O)[O-] (centres undefined),-5%,-1%,-8%,?,-7%,25
O=C(O)c1c(Cl)c(Cl)c(Cl)c(Cl)c1C(=O)OCC1CCCO1 (centres undefined),·,6%,12%,·,·,13
COc1cc(/C=C2\SC(=Nc3ccc(Cl)c(C(=O)O)c3)NC2=O)c(Br)c(Br)c1O,?,-1%,3%,4%,-6%[1.84 µM],32
COc1cccc2c1cc1c(=O)n(CC(=O)N3CCN(c4cc(Cl)ccc4C)CC3)nc(C)n12,·,-15%,-22%,·,·,·
COc1ccc(NC(C)=O)cc1NC(=O)C1(c2cccs2)CCOCC1,·,-1%,15%,·,·,·
CCOC(=O)C1CCCN(CCC(=O)Nc2ccc(Br)cc2)C1 (centres undefined),-1%,?,?,0%,-7%,-60*
O=[N+]([O-])c1ccc(O)c(/C=N/Nc2nc3ccccc3[nH]2)c1,8.2µM*,4.1µM*,2.1µM*,?,23%,31
N#CC1=C(N)Oc2cc(N)ccc2C1c1ccc(F)cc1F (centres undefined),21µM*,?,?,-12%,23µM*,-23
C=CC(=O)Nc1cccc(Nc2nc(N[C@H]3CC[C@H](N(C)C)CC3)nc3c2ncn3C(C)C)c1,?,0.15µM*,0.21µM*,·,?,0
O=C(COC(=O)c1ccc[n+]([O-])c1)Nc1ccccc1OC(F)F,-1%,-22%,-16%,1%,-8%,-1
CCN(CC)C(=S)Sc1c(-c2ccccc2)c2cc(Cl)ccc2[nH]c1=O,?,2.3µM*,?,-16%,6%,-61*
Cc1cccc(NC(=O)CN2CCN(C(=O)CN3C(=O)NC4(CC(C)CC(C)(C)C4)C3=O)CC2)c1C (centres undefined),?,21µM*,4.1µM*,·,6%,0
O=C(CN1C(=O)CCSc2ccc(S(=O)(=O)N3CCCC3)cc21)Nc1ccccc1,3%,-4%,-1%,4%,1%,9
O=C(NCc1ccc(F)cc1)c1cc(C2CCCCN2C(=O)CCc2ccccc2)on1 (centres undefined),·,-19%,-27%,·,·,-19
Cc1ccc(C)c(-c2nnc(NC(=O)CCS(=O)(=O)c3ccc(F)cc3)o2)c1,?,?,?,1%,-4%,2
CCOC(=O)c1cccc(NC(=O)CCC(=O)N2CC(C)Oc3ccc(C)cc32)c1 (centres undefined),·,23µM*,?,·,·,·
CC(C)CCCN1C(Nc2ccccc2)=NC[C@@H]1Cc1ccccc1,2%,?,16µM*,?,?,?
Cc1ccc(C(=O)C2CCN(CC(=O)NC3CCCCC3)CC2)cc1,3%,-27%,?,?,6%,-18
C[C@@H]1C[C@H]2[C@@H]3CCC4=CC(=O)C=C[C@]4(C)[C@@]3(F)C(O)C[C@]2(C)[C@@]1(O)C(=O)CO (some centres undefined),·,5%,-26%,·,·,·
O=C(NCC1CCCN1S(=O)(=O)c1cccs1)C(=O)Nc1ccccc1 (centres undefined),?,-28%,?,6%,0%,-16
CCC(C)[C@H](NC(=O)NC1CCN(Cc2ccccc2)CC1)C(=O)OC (some centres undefined),9%,1%,-17%,2%,-6%,24
CCN(c1ccccc1)S(=O)(=O)c1ccc(Cl)c(NC(=O)Nc2ccc(Cl)cc2C#N)c1,?,16µM*,16µM*,?,?,-53*
Cc1ccc(S(=O)(=O)/C(C#N)=C/c2c(N3CC(C)OC(C)C3)nc3ccccn3c2=O)cc1 (centres undefined),6%,-12%,-19%,?,2%,5
